# PubChem BioAssay (NCI)
# This is part of a sample that, as a whole, favours compounds with a hit. Of some 83,000 tested, about 20% had one in any assay.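 The test compound was applied at a single concentration to cells in 96-well plates for 48 hours, and percent growth was recorded.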 Values without a mark were called inactive. The source made the active and inactive calls. Rule for the calls: active = growth percent below 10; inactive = the rest.
# Tests used:
# Assay in all cases: NCI-60 one-dose screen, 48 h (100 = growth as untreated, 0 = no growth, -100 = all killed)
# Conditions in all cases: 10 µM unless noted
# [1] = tested on: EKVX NSCLC
# [2] = tested on: SN12C renal
# [3] = tested on: UO-31 renal
# [4] = tested on: TK-10 renal
# [5] = tested on: ACHN renal
# [6] = tested on: CAKI-1 renal
# [7] = tested on: A498 renal
# [8] = tested on: MOLT-4 leukemia
# [9] = tested on: CCRF-CEM leukemia
Structure (SMILES),growth [1],growth [2],growth [3],growth [4],growth [5],growth [6],growth [7],growth [8],growth [9]
COc1ccc2c(c1)CCCN2c1c2ccccc2nc2ccccc12,45%,39.5%,29.8%,48.2%,24.5%,27.8%,-4.56% (active),15.4%,
C[C@]12CC[C@@H]3c4cc(OC(F)F)c(O)cc4CC[C@H]3[C@@H]1CC[C@@H]2OS(N)(=O)=O,24.6%,44.2%,38.2%,93.2%,50.7%,34.5%,-7.08% (active),25.3%,16.6%
Cc1c(C(=O)N[C@@H](Cc2ccccc2)C(=O)C(=O)NCCc2ccccc2)[nH]c2ccccc2c1=O,97.1%,83.4%,103%,118%,101%,95.9%,86.5%,86.8%,104%
O=C(Nc1ccc(Cl)cc1)Nc1ccc(Cl)c(C(F)(F)F)c1,-3.9% (active),6.93% (active),18.5%,18.1%,0.165% (active),8.5% (active),-7.36% (active),-9.08% (active),-27.6% (active)
COC(=O)[C@]12CC[C@@H](C)[C@H](C)[C@@H]1C1=CC[C@@H]3[C@@]4(C)C(C=O)=C[C@@](C)(COS(C)(=O)=O)C4[C@H](O)C[C@@]3(C)[C@]1(C)CC2 (stereo partly specified),,-40.8% (active),-96.6% (active),-73.5% (active),-93.2% (active),-15.6% (active),-38.5% (active),,-33.8% (active)
N=C1CCC(=N)c2c1c(O)c1ccccc1c2O,82.1%,105%,101%,127%,87%,56%,100%,81.1%,98.4%
COc1cc(N=Nc2ccc(N)cc2)c(OC)cc1N=Nc1ccccc1.[Cl][Zn][Cl],103%,102%,53.1%,140%,91.1%,75.1%,116%,,106%
COC(=O)c1c2c(c[n+]([O-])c1C)C(=O)C=CC2=O,101%,59.7%,46.5%,101%,14.2%,62.1%,106%,-17.4% (active),
COc1ccc(-c2nc3c(c(=O)n2C(C)=O)C(c2ccc(Cl)cc2)c2sc4c(Cl)cccc4c2O3)cc1 (stereo unspecified),24.6%,-35.1% (active),6.4% (active),-35.6% (active),8.98% (active),-6.4% (active),-2.79% (active),,-3.94% (active)
N#Cc1c(-c2ccccc2)cc(-c2ccc(Nc3nc(Nc4ccc(F)cc4)nc(Nc4ccc(F)cc4)n3)cc2)nc1N,88.9%,90.3%,90.4%,94%,107%,99.8%,91.7%,17.3%,
C=C(C)[C@@H]1CC=C2c3sc(-c4ccc(C)cc4)nc3C[C@@H](C)[C@]2(C)C1,95.1%,98.8%,78%,113%,102%,90.6%,106%,98%,99.4%
COc1cccc(-c2nc3sccn3c2-c2ccnc(NCCNS(=O)(=O)c3ccc(C(F)(F)F)cc3)c2)c1,40.4%,40.7%,-23.8% (active),49.2%,-60.2% (active),34.5%,18.9%,13.7%,22.6%
O=[N+]([O-])c1ccc(N2c3ccncc3Sc3ccncc32)cc1,88.7%,99%,56.9%,105%,93.7%,87.8%,112%,104%,101%
Cn1cc(-c2csc(-c3cccc(F)c3)n2)c2cccnc21,21.3% [100 µM],-65% [100 µM] (active),-27.7% [100 µM] (active),-52.7% [100 µM] (active),-31.8% [100 µM] (active),-57.2% [100 µM] (active),-84.2% [100 µM] (active),4.1% [100 µM] (active),
Cc1cc(NCc2cc(Nc3ccnc4cc(Cl)ccc34)ccc2F)nc(N2CCOCC2)n1,54.3%,31.4%,-47.8% (active),-10.4% (active),-79.5% (active),60.3%,51.7%,,1.04% (active)
NNC(=O)c1nc(N)n(-c2ccc(S(N)(=O)=O)cc2)n1,98.2%,97.6%,76.2%,104%,100%,88%,103%,105%,
COc1ccc(OC)c2c1[nH]c(=O)c1c3ncccc3cn21,34.4%,13.3%,26.5%,38.6%,17.7%,-29.2% (active),31.5%,17.7%,
CNC(=O)c1cc(Oc2ccc3nc(Nc4ccc(Cl)c(C(F)(F)F)c4)ccc3c2)ccn1,62.6%,71.1%,57.8%,54.5%,49.4%,92.7%,61.8%,,42.2%
O=c1c2cc(F)ccc2sc2c(NCCCN3CCCC3)nc3ccccc3c12,53.5%,42.3%,15.1%,57.9%,41.8%,30.4%,46.6%,-14.5% (active),29%
COc1cc(/C=N/NC(=O)Cn2c(C(C)C)nc3ccccc32)ccc1O,103%,94.7%,84.5%,106%,99.6%,91.8%,81.9%,93.6%,94.5%
C[C@H]1[C@H]2[C@H]3CC[C@@H]4[C@@]5(C)C/C(=C/c6ccco6)C(=O)C(C)(C)[C@@H]5CC[C@@]4(C)[C@]3(C)CC[C@]23CO[C@]1(C)[C@@H](C(=O)/C=C\c1ccco1)C3,107%,90.4%,71.5%,103%,68.4%,69%,123%,100%,100%
COc1cc2nc(Cl)nc(Nc3ccc(S(=O)(=O)Nc4nccs4)cc3)c2cc1OC,93.9%,95.7%,85.4%,119%,88.2%,88.2%,136%,99.3%,117%
COc1cc(CCC[P+](c2ccccc2)(c2ccccc2)c2ccccc2)cc2c1OCO2,28.3%,35.9%,88.2%,19.5%,91.8%,86%,45.9%,53.5%,41.3%
O=C(O)CN1C(=O)CCC1=O,95.4%,102%,102%,107%,96%,102%,97.4%,114%,
COc1ccc(C2=Nc3c(N)ncnc3NC(c3ccc4c(c3)OCO4)C2)cc1 (stereo unspecified),82.1%,102%,79.4%,107%,83.6%,90%,97.5%,105%,
